Assay outcomes deposited in PubChem by several laboratories.
ADAM17 inh – ADAM17 inhibitors, primary screen, biochemical, QFRET | recombinant ADAM17, EDANS/DABCYL FRET peptide cleavage | 0.83% of 370,000 active | Disintegrin and metalloproteinase domain-containing protein 17 (Homo sapiens), P78536 | inhibition, % at 6.95 µM | AID 720648, 2013;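 active = inhibition above the mean of compounds lying between control limits plus 3 SD, set per campaign, cut at about 8.5% in these data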;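 note: 0% = DMSO-only wells as the low control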
Target sequence (P78536 215-824 limits assumed): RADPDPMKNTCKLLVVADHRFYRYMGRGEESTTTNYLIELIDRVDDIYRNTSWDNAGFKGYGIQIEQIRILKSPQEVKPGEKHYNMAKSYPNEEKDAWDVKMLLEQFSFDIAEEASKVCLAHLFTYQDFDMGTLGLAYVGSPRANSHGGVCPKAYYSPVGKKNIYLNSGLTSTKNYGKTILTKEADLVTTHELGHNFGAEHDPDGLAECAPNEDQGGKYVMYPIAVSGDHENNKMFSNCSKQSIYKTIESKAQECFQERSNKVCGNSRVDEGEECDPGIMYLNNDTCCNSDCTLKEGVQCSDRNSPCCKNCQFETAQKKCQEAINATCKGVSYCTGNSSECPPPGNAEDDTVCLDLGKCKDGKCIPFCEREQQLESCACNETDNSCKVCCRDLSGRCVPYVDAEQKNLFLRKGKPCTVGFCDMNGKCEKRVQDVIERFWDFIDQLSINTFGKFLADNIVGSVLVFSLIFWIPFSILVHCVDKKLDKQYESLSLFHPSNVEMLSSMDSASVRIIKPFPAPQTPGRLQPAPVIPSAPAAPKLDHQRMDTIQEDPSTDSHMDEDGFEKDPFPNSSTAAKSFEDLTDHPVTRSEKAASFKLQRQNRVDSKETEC
ADAM10 inh – human ADAM10 inhibitors, primary screen, biochemical, QFRET, HTS; Disintegrin and metalloproteinase domain-containing protein 10 (Homo sapiens), O14672; recombinant ADAM10, EDANS/DABCYL FRET peptide cleavage, 3 h; inhibition, % at 7 µM; 0.62% of 370,000 active;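 active = inhibition above a per-campaign cutoff equal to the mean of compounds falling between control-based bounds plus 3 SD, cut at about 20% in these data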;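 note: 0% = DMSO wells while the 100% control is not disclosed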
V-ATPase pHluor – regulators of yeast V-ATPase proton pumping, primary screen, pHLuorin cytosolic pH fluorescence. 0.37% of 350,000 active. response, % at 10 µM. S. cerevisiae; in the data active = response mostly above about 7.3%, no sharp cut-off; inactive = mostly below about 5.4%; note: actives read high
proKLK7 act – proKLK7 zymogen activators, primary screen, biochemical, fluorescence intensity | Kallikrein-7 (Homo sapiens), P49862 | activation, % at 7 µM | AID 652039, 2013 | purified proKLK7, EDANS-DABCYL substrate fluorescence; 100% is mature enzyme control, 0% vehicle | 0.9% of 370,000 active;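 active = activation above the mean of all tested compounds plus 3 SD, computed per campaign excluding outliers beyond control limits, cut at about 13% in these data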
ADAM10 confirm – human ADAM10 inhibitors, confirmation, biochemical, QFRET, triplicate; 1% of 2,100 active; ADAM10 QFRET peptide cleavage, EDANS fluorescence; shares compounds with ADAM10 inh; inhibition, % at 6.95 µM;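 active = inhibition above about 20% chosen separately for each screening run, limit read from the data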;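 note: 0% = DMSO wells and 100% = marimastat wells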
ADAM17 counter – ADAM17 inhibitors, counter-screen for ADAM10 exosite inhibitor project, biochemical, QFRET, high throughput; inhibition, % at 6.95 µM; shares compounds with ADAM10 inh; AID 743214, 2013; ADAM17 QFRET peptide cleavage, EDANS fluorescence; 0.5% of 2,100 active;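 active = mean triplicate inhibition above the solvent-only control wells' mean plus 3 SD, cut at about 12% in these data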;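 note: 0% = DMSO wells and 100% = marimastat wells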
ADAM10 counter – ADAM10 inhibitors, counter-screen for ADAM17 exosite inhibitor project, biochemical, FRET, human ADAM10; inhibition, % at 6.95 µM; recombinant ADAM10, EDANS/DABCYL FRET peptide cleavage, 3 h; shares compounds with ADAM17 inh; 47% of 2,900 active;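 active = mean inhibition over the triplicate runs exceeds the activity threshold set in the earlier primary screen, cut at about 20% in these data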;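 note: 0% = DMSO wells and 100% = marimastat wells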
ADAM17 confirm – ADAM17 inhibitors, hit retest, confirmation, biochemical, QFRET peptide cleavage; shares compounds with ADAM17 inh; recombinant ADAM17, EDANS/DABCYL QFRET peptide cleavage; inhibition, % at 6.95 µM; 65% of 2,900 active;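 active = mean inhibition across replicates above the hit cutoff set in the primary screen, cut at about 8.5% in these data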;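 note: 0% = DMSO wells and 100% = marimastat wells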
Starred values were filed as active, the others as inactive; / = not tested or not shown. Most compounds without a hit are left out; they make up all but 2.3% or so of the library.

SMILES | ADAM17 inh | ADAM10 inh | V-ATPase pHluor | proKLK7 act | ADAM10 confirm | ADAM17 counter | ADAM10 counter | ADAM17 confirm
Cc1ccc(N=C2NC(=O)/C(=C\c3ccsc3)S2)c(C)c1 | 8.8* | 10.5 | -0.3 | 0.5 | / | / | 31.5* | 19.6*
CCCC(=O)N1CCC(NS(=O)(=O)c2ccc3c(c2)CCN3C(C)=O)CC1 | -4.8 | -14.6 | / | -0.3 | / | / | / | /
Fc1ccc2nc(-c3ccc(CN4CCC(c5nc6ccccc6[nH]5)CC4)cc3)c(-c3ccccc3)nc2c1 | -15.2 | -87.7 | / | -8.0 | / | / | / | /
COc1ccc(C(=O)N2CCC[C@@H]2C(=O)N2CCC[C@@H]2C(=O)NCc2ccccc2)cc1F | -5.3 | -6.8 | / | -0.2 | / | / | / | /
CCOC(=O)c1ccc(N/C(=N\S(=O)(=O)c2ccc(F)cc2F)c2ccccc2)cc1 | 11.8* | 30.2* | 0.8 | 0.5 | 3.1 | 0.6 | 27.4* | 17.6*
CCCCCc1cccc2[nH]cc(-c3ccccc3)c12 | -7.7 | -12.2 | / | -0.5 | / | / | / | /
O=C(NCc1nc2ccccc2[nH]1)C1=C[C@H](c2coc3ccccc3c2=O)C[C@H](OCc2ccc(CO)cc2)O1 | 5.5 | 24.1* | -4.8 | 0.5 | 3.2 | 1.1 | / | /
Cc1ccc(S(=O)(=O)N(C)C[C@@H]2OCc3ccccc3-c3c(n(C)c4ccccc34)C(=O)N([C@H](C)CO)C[C@@H]2C)cc1 | 12.0* | 26.7* | 1.3 | 0.2 | 8.7 | 1.9 | 38.5* | 20.8*
O=C(/C=C/c1ccco1)c1ccccc1O | -3.1 | -12.5 | 0.6 | 8.3 | / | / | / | /
CC(=O)Nc1sc2c(c1-c1nc3ccccc3s1)CCCNC2 | -13.0 | -17.8 | / | / | / | / | / | /
COc1ccc(S(=O)(=O)Nc2ccc(C)cc2)cc1N(C)S(=O)(=O)c1ccc(Cl)cc1 | 18.7* | 32.2* | 3.7 | 0.0 | 7.5 | 2.0 | 39.7* | 20.9*
Cc1nc2cc[nH]n2c(=O)c1CCc1ccccc1 | -13.8 | -25.4 | / | 0.7 | / | / | / | /
Cc1ccnc(SCc2cc(=O)c(OC(=O)c3ccc(C)c([N+](=O)[O-])c3)co2)n1 | -2.4 | -7.3 | / | / | / | / | / | /
Oc1ccc(/C=N/N2CCN(C3c4ccccc4-c4ccccc43)CC2)cc1 | -0.5 | -2.9 | -0.1 | 0.0 | / | / | / | /
C[C@H](c1ccccc1)N1C[C@H](COCc2ccccc2)Oc2cc(N3CC[C@@H](O)C3)ccc2S1(=O)=O | 9.8* | 13.4 | / | 0.1 | / | / | 28.8* | 15.2*
O=C(N[C@@H](Cc1cccnc1)C(=O)N1CCC[C@H]1C(=O)NCCc1ccccc1Cl)c1ccc(Cl)c(Cl)c1 | -3.0 | -5.2 | / | 1.2 | / | / | / | /
COC(=O)C1=CN(Cc2ccc(F)cc2)C=C(C(=O)OC)C1c1ccc(O)c(OC)c1 | -10.6 | -25.4 | 1.3 | -0.3 | / | / | / | /
CCOC(=O)C1=C(C)N(Cc2ccccc2)C(=O)NC1c1ccccc1OS(=O)(=O)c1ccccc1[N+](=O)[O-] (stereo not given) | 9.8* | 21.3* | -4.9 | 0.7 | 13.9 | 4.0 | 49.2* | 20.7*
CCCCOCCCNC(=O)C[C@H]1C[C@@]2(C(=O)OC)C(=C[C@H](C(C)C)O[C@@H]2C2CC2)N(Cc2ccco2)C1=O | 0.5 | 5.0 | / | 0.4 | / | / | / | /
CCOc1cc(/C=N/NC(=O)COc2ccc(Cl)cc2)ccc1OS(=O)(=O)c1ccccc1 | 14.3* | 18.3 | 1.9 | 1.0 | / | / | 37.1* | 16.9*
Cc1ccc(C(=O)Oc2cccc(NC(=O)c3ccco3)c2)cc1S(=O)(=O)N1CCC(C)CC1 | 7.2 | 12.8 | 0.6 | -0.3 | / | / | / | /
COC(=O)C1CN(Cc2cn(Cc3ccc(F)cc3)nn2)CCS(=O)(=O)N1Cc1ccccc1 (stereo not given) | -1.5 | 1.9 | / | 0.1 | / | / | / | /
COc1cc(NC(=S)NCCC(c2ccccc2)c2ccccc2)cc(OC)c1 | 11.6* | 22.9* | 3.5 | -0.1 | 9.1 | 1.9 | 20.2* | 12.6*
CN(C)N1C(N)=C(C#N)C(c2ccsc2)C2=C1CCCC2=O (stereo not given) | -2.5 | -7.8 | 1.8 | 0.3 | / | / | / | /
CCCCC[C@@H](C)N1C[C@@H](COCc2ccccc2)Oc2cc(N3CC[C@H](O)C3)ccc2S1(=O)=O | 9.1* | 22.3* | / | 0.4 | 10.8 | 2.8 | 34.3* | 17.5*
SMILES | ADAM17 inh | ADAM10 inh | V-ATPase pHluor | proKLK7 act | ADAM10 confirm | ADAM17 counter | ADAM10 counter | ADAM17 confirm
O=C(NC(C(=O)N/N=C/c1ccncc1)c1n[nH]c(=O)c2ccccc12)c1ccccc1 (stereo not given) | -2.0 | -4.0 | -1.0 | -0.4 | / | / | / | /
CN1CCCCC(NC(=O)COCc2ccccc2)C1=O (stereo not given) | 1.9 | 4.8 | / | 0.7 | / | / | / | /
CCOCCCNC(=O)C1CCN(S(=O)(=O)c2cc3c(cc2Br)CCN3C(=O)CC)CC1 | -1.4 | -3.2 | / | -0.1 | / | / | / | /
Cc1cc2c(cc1C)N(C(=O)CSc1nncn1C)C(C)(C)c1ssc(=S)c1-2 | 4.7 | 7.9 | -5.0 | 0.1 | / | / | / | /
COc1ccc(-c2csc(=Nc3c(C)n(C)n(-c4ccccc4)c3=O)n2C(C)(C)C)cc1 | 0.2 | -1.2 | 2.6 | 0.2 | / | / | / | /
Cc1ccc(S(=O)(=O)Nc2ccc(NC(=O)Nc3cccc(C(F)(F)F)c3)cc2)cc1 | 21.8* | 41.3* | -0.2 | -0.5 | 9.1 | 2.8 | 42.6* | 18.6*
C#CCN(C[C@H]1[C@H](OC(=O)NCc2ccccc2F)[C@H](OC(=O)NCc2ccccc2F)C[C@H]2C(=O)N(c3ccccc3)C(=O)[C@@H]12)S(=O)(=O)c1ccc(C)cc1 | 9.0* | 28.7* | -1.3 | 0.2 | 7.4 | 2.3 | 9.1 | 5.0
Cc1ccc(NS(=O)(=O)c2ccc(NC(=O)c3ccccc3C(=O)O)cc2)c(C)c1 | -0.5 | -1.7 | -1.1 | 0.3 | / | / | / | /
